Shown are actives, neighbours in structure and some others; about 4% of the full set was active somewhere.
Mdm2-MdmX inh: disrupts the human Mdm2-MdmX interaction; actives 3% (n = 330,000); AID 485346; SaOS-2 split-luciferase Mdm2/MdmX complementation, luminescence; O15151+Q00987; inhibition, % at 8 µM;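 active means inhibition of at least 50% at 8 µM in the primary screen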
Beta apoptosis: beta cell apoptosis inhibition; actives 0.8% (n = 300,000); INS-1E cytokine-induced death, ATP luminescence, 48 h; percent of positive-control rescue, neutral wells zero; AID 435005; protection from apoptosis, % (no concentration beside the values);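 active means Every replicate reaches about 75%, or at least half do and their mean reaches it too, limit read from the data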;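 further: 0% = cytokine-treated negative control wells and 100% = positive control rescue; higher means more ATP so stronger rescue from cytokine killing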
Gli-Sufu block: Gli-Sufu pathway antagonism. Sufu-KO-LIGHT fibroblasts, Gli luciferase reporter luminescence. inhibition, % at 5 µM. actives 0.74% (n = 340,000). AID 588413;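 active means inhibition above about 55%, limit read from the data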;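 further: 0% = DMSO-treated cells and 100% = wells with medium but no cells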
CSC inhib: cancer stem cell inhibition. actives 1.1% (n = 300,000). AID 2717. inhibition, % at 7.5 µM. cancer stem cell-like cells viability, luminescence; in the data active means inhibition above about 75%; tested in HMLE shEcad cells
Shn3 3UTR inh: inhibitors of Schnurri-3 3'UTR reporter in osteoblasts; Clone20 osteoblast Shn3 3'UTR firefly luciferase, 24 h; inhibition, % at 12.5 µM; actives 0.52% (n = 360,000); AID 588674;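 active means mean inhibition of at least 75% with every replicate also reaching 75%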;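 further: 0% = median of neutral control wells and 100% = pilot-screen positive control compound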
PAX8 inh HTS: lowers PAX8-driven luciferase in RMG-I cells; RMG-I TPO-luciferase reporter, SteadyGlo, 24 h; AID 652154; actives 1.2% (n = 360,000); inhibition, % at 12.6 µM;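 active means mean replicate inhibition at least 60% with every replicate also reaching 60%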;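 further: luciferase light reporting Pax8 driven TPO promoter activity; plate controls were median of neutral control wells for no effect and mitoxantrone controls for full effect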
* hit, by the source's call; ? = inconclusive; · = not tested or not shown.

SMILES	Mdm2-MdmX inh	Beta apoptosis	Gli-Sufu block	CSC inhib	Shn3 3UTR inh	PAX8 inh HTS
CC(C)NC(=O)Nc1ccc2c(c1)C(=O)N([C@H](C)CO)C[C@@H](C)[C@H](CN(C)CC1CCCCC1)OCCCC[C@H](C)O2	·	·	·	·	·	-4
O=C(COc1cccc(F)c1)Nc1nc(-c2ccccn2)cs1	·	·	·	·	18	-23
COc1ccc(C#Cc2cnc3c(c2)C(=O)N([C@@H](C)CO)C[C@H](C)[C@H](CN(C)CC2CC2)O3)cc1	·	·	·	·	·	-10
CC(O)CC(=O)OC[C@]12CC[C@H]3[C@@](C)(CC[C@H]4C(C)(C)CCC[C@]34C)[C@@H]1CC(C1=CC(=O)OC1O)O2 (stereo partly drawn)	·	·	·	·	93*	·
Cc1ccc(S(=O)(=O)N2CC[C@@H]3[C@H](CO)N(C)c4ccc(-c5ccc(C#N)cc5)cc4[C@@H]32)cc1	·	·	·	·	·	80*
COc1ccc2[nH]cc(C(=O)CN3CC(C)CC(C)C3)c2c1 (stereo not drawn)	1	-7	-14	-7	-13	23
O=C(C[C@H]1CC[C@@H]2[C@H](COC[C@@H](O)CN2C(=O)Cc2ccccc2)O1)NC1CCC1	·	·	·	·	·	-5
O=C(Nc1nc2ccccc2[nH]1)c1ccc([N+](=O)[O-])cc1	-48	5	-63	-15	-43	-151
Oc1c(C(c2ccccc2)N2CCOCC2)ccc2ccccc12 (stereo not drawn)	·	·	9	·	11	87*
COc1ccc(/C=C/c2ccc3c(Br)ccc(O)c3n2)cc1	36	36	13	89*	-35	-113
O=C(NCC[C@H]1CC[C@H](NS(=O)(=O)c2cccc(F)c2)[C@H](CO)O1)C1CCC1	·	·	·	·	·	2
Cc1nn(-c2ccccc2)c(N2CCCCC2)c1/C=N/O	5	-10	2	164*	6	·
O=C(c1ccco1)N1CCN(c2ncnc3c2[nH]c2ccccc23)CC1	10	·	·	·	·	·
CN1/C(=C\C(=O)COC(=O)c2ccc(O)cc2)C(C)(C)c2ccccc21	27	16	10	15	48	15
O=C1CN(S(=O)(=O)Cc2ccccc2)C[C@@H]2[C@@H](c3ccc(C#Cc4ccc(F)cc4)cc3)[C@@H](CO)N12	·	·	·	·	·	106*
C[C@H](CO)N1C[C@H](C)[C@H](CN(C)C(=O)Nc2ccc(-c3cccs3)cc2)OCc2cnnn2CCCC1=O	·	·	·	·	-12	72*
O=C(NC(=S)Nc1ccc(N2CCOCC2)c(Cl)c1)c1cncc(Br)c1	20	-3	-4	-1	-3	-6
C=CCn1c(COc2ccc(Cl)cc2)nnc1SCC(=O)Nc1ccc(S(N)(=O)=O)cc1	-25	-1	-1	-14	-5	64*
O=C(Nc1ccccc1)C1=C(c2ccccc2)S(=O)(=O)CCS1(=O)=O	·	·	-4	·	95*	10
C[C@@H]1CCCCO[C@@H](CN(C)Cc2ccc3c(c2)OCO3)[C@@H](C)CN([C@@H](C)CO)C(=O)c2cc(NC(=O)Nc3ccc(C(F)(F)F)cc3)ccc2O1	·	·	·	·	·	77*
Cc1cc(N2C(=O)C=CC2=O)c([N+](=O)[O-])cc1C	-10	-8	-1	?	89*	·
CCC(=O)N(C)C[C@@H]1Oc2cc(C#CC3CCCCC3)ccc2S(=O)(=O)N([C@@H](C)CO)C[C@@H]1C	·	·	·	·	·	35
Cc1ccccc1OCC(=O)Nc1cccc(C(=O)O)c1	·	·	-116	·	56	93*
CNC(=O)C[C@@H]1CC[C@@H]2[C@@H](COc3ccc(NC(=O)Nc4cccc(F)c4)cc3C(=O)N2C)O1	·	·	·	·	·	-19
N#C[C@H]1[C@H](c2ccccc2-c2ccc(F)cc2)[C@H](CO)N1c1ncc(-c2ccccc2)s1	·	·	·	·	·	-2
SMILES	Mdm2-MdmX inh	Beta apoptosis	Gli-Sufu block	CSC inhib	Shn3 3UTR inh	PAX8 inh HTS
Cc1ccc(C)c(NC(=S)N2CCN(c3cccc(C(F)(F)F)c3)CC2)c1	16	-7	0	1	-1	·
C[C@@H]1CCCCO[C@H](CN(C)C(=O)Cc2ccccc2)[C@@H](C)CN([C@@H](C)CO)C(=O)c2cc(NS(=O)(=O)c3ccc(Cl)cc3)ccc2O1	·	·	·	·	·	79*
CCOC(=O)N1CCN(C(=O)C2CCN(C(=O)c3ccccc3C)CC2)CC1	·	·	0	·	93*	51
Cc1cc(=O)oc2c3c(cc(OCC(=O)NCc4ccccc4)c12)OC(C)(C)CC3	-2	12	2	1	19	·
COC(=O)c1ccc(Oc2ccc3nnc(C)n3n2)cc1	28	-1	0	0	-31	·
O=[N+]([O-])c1ccc(N/N=C/c2cccc(O)c2O)c(S(=O)(=O)N2CCOCC2)c1	22	13	33	72	75	22
COc1ccc(-c2cc3c(=O)n(CC(=O)NCCCN4CCN(Cc5ccccc5)CC4)ncn3n2)cc1	-22	57	35	-1	71	-103
COc1ccc(C#Cc2ccc3c(c2)O[C@@H](CN(C)C(=O)c2ccccn2)[C@H](C)CN([C@@H](C)CO)S3(=O)=O)cc1	·	·	·	·	·	65*
CC(=O)N1CCN(C(=O)c2ccc(Cl)c(S(=O)(=O)N3CCc4ccccc43)c2)CC1	-7	-4	7	·	-3	14
CCN(CC)c1ccc(S(=O)(=O)Nc2cc(Cl)ccc2Cl)cc1NC(=S)NC(=O)C1CCCC1	17	·	11	100*	4	-2
CCOc1ccc(/C=C/c2c([N+](=O)[O-])c(=O)n(C)c(=O)n2C)cc1	34	1	-12	-7	-17	-99
OC1(C#Cc2c(-c3ccsc3)oc3ccc(N4CCOCC4)cc23)CCCCC1	24	·	-4	4	-24	14
CC(Oc1ccc(Cl)cc1Cl)c1nc(-c2ccc(NC(=O)c3ccncc3)cc2)no1 (stereo not drawn)	40	·	38	83*	?	·
Cc1ccc(S(=O)(=O)Nc2ccc3c(c2)C(=O)N([C@H](C)CO)C[C@@H](C)[C@@H](CN(C)C(=O)Nc2ccc4c(c2)OCO4)O3)cc1	·	·	·	·	·	-24
O=C(O)C[C@H]1C[C@@H]2c3cc(NC(=O)CC4CC4)ccc3O[C@@H]2[C@@H](CO)O1	·	·	·	·	·	-9
COc1ccc(-c2nnc(Nc3nc4c(OC)cccc4s3)o2)cc1	·	3	-4	81*	10	·
C[C@H]1CN([C@@H](C)CO)C(=O)Cc2cc(NC(=O)Nc3ccc(F)cc3)ccc2O[C@H]1CN(C)Cc1ccc(Cl)c(Cl)c1	·	·	·	·	·	110*
O=C(Cc1ccccn1)NCC[C@@H]1CC[C@@H](NC(=O)Nc2ccc(C(F)(F)F)cc2)[C@@H](CO)O1	·	·	·	·	·	69*
CC1CN(CC(O)COC(c2ccc(Cl)cc2)c2ccc(Cl)cc2)CC(C)O1 (stereo not drawn)	0	106*	20	26	-7	4
COCCCNC(=S)N/N=C/c1ccc(O)cc1O	5	6	-10	-9	0	-5
COc1cc(CNC(C)c2ccccc2)cc(Br)c1OCc1ccccc1 (stereo not drawn)	28	18	26	112*	38	13
O=C(c1cc(-c2cccs2)on1)N1CCN(C(c2ccccc2)c2ccccc2)CC1	28	28	5	49	44	99*
O=C(Nc1ccncc1)c1cc(-c2cccc(Br)c2)nc2ccccc12	19	33	39	106*	9	15
COC(=O)c1cc(OC)c(OC)cc1NC(=S)Nc1cc(Cl)ccc1OC	15	-1	-1	·	-5	78*
COC(=O)Cn1c2ccc(C)cc2c2nc3ccccc3nc21	-2	·	-2	·	-21	18
